Assay results published in PubChem BioAssay (NCATS).
Several values for one entry are separate records, joined by “and”; a condition that tells them apart may be missing. Equal values may be shown once. Values without a mark were called inactive. Inconclusive results are not listed. Activity calls are given as the source filed them. Unless noted, calls come from the whole dose curve; as a rule, active = well fitted curve in either direction with a large enough effect (not every such curve was filed as active); inconclusive = small, poorly fitted or top-dose-only effect, or another doubt; inactive = flat fitted curve, though single readings scatter.

How the values were obtained:
[1] = molecular target: Lysosomal acid glucosylceramidase (Homo sapiens) (UniProt P04062); assay: Glucocerebrosidase-p2 (AID 348; in the data active = potency below about 10 µM; note: potency is the fitted concentration of half-maximal effect); details: purified GBA, blue fluorogenic substrate, 40 min
Chain of Lysosomal acid glucosylceramidase (Homo sapiens) (P04062 whole entry, looked up): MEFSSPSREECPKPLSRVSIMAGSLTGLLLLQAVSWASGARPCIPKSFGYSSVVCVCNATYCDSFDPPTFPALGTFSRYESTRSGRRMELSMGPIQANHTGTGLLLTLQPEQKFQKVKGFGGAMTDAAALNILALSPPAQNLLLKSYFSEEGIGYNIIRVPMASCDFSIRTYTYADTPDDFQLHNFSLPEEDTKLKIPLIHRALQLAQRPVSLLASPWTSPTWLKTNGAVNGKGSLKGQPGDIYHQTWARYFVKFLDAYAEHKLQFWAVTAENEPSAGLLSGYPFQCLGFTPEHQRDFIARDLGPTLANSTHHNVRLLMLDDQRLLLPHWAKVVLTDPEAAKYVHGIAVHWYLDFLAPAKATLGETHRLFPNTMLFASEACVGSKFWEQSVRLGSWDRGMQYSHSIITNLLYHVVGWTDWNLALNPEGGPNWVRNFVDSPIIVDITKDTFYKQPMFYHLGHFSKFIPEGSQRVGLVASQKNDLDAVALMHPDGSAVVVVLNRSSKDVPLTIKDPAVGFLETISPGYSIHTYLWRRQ
Outline: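 Normal human glucocerebrosidase (0.2 nM) with blue fluorogenic substrate (80 uM final) in citrate/phosphate pH 5.9 with 10mM sodium taurocholate, 0.01% tween-20; 40 min RT, NaOH/glycine stop; fluorescence Ex 365/Em 440; AC50 from a titration from 0.6 nM upwards.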

[2] = AP1 Signaling Pathway (AID 357); details: ME-180 AP-1-bla reporter, EGF-induced, beta-lactamase ratio, 5 h; at 7.69 µM (top of the series) unless noted;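 note: ME-180 reporter cells stimulated with EGF at its EC50 level; % is set by controls: 0 for no effect and ±100 for the full control effect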
Outline: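 In this screen, ME-180 cells in Opti-MEM with 0.5% dialyzed FBS received EC50 EGF and compound titrations for 5 h. AP-1 reporter beta-lactamase was detected via CCF4 ratio, giving AC50 for positive and negative modulators.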

[3] = molecular target: Cytochrome P450 1A2 (Homo sapiens) (UniProt P05177); assay: p450-cyp1a2 (AID 410; calls by dose curve; note: potency is the fitted concentration of half-maximal effect;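 for activity change, negative = inhibition: -100% = full effect of reference inhibitor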); details: recombinant CYP1A2, luciferin-ME demethylation, luminescence; series mostly up to 11.4 µM
Chain of Cytochrome P450 1A2 (Homo sapiens) (P05177 whole entry, looked up): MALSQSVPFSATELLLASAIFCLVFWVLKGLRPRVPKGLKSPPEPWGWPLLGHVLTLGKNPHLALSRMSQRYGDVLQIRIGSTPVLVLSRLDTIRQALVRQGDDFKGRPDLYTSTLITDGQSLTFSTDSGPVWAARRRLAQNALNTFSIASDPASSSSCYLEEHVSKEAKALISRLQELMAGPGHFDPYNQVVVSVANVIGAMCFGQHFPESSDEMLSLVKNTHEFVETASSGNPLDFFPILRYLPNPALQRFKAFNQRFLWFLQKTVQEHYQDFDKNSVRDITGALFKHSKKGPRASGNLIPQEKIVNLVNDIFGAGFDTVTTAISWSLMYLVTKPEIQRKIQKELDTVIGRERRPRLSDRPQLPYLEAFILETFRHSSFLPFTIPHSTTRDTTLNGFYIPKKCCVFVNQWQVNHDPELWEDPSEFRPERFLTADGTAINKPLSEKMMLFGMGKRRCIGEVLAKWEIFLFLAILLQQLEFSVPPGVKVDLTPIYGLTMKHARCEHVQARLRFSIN
Outline: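 20nM CYP1A2, 100uM Luciferin-ME (=Km), 100mM KPO4; cpd 10 min RT; +NADPH regen, 60 min RT; stop/detect 20 min; luminescence. Normalized to furafylline 57 uM = full inhibition.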

[4] = molecular target: Glucocorticoid receptor (Homo sapiens) (UniProt P04150); assay: GR-GFP Redistribution (AID 450;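 active = compounds whose dose series gives a full or clear partial fitted curve of increased nuclear translocation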; note: potency is the fitted concentration of half-maximal effect); details: U2OS GR-GFP nuclear translocation, laser cytometry, 2 h
Chain of Glucocorticoid receptor (Homo sapiens) (P04150 whole entry, looked up, the tested form may be a part): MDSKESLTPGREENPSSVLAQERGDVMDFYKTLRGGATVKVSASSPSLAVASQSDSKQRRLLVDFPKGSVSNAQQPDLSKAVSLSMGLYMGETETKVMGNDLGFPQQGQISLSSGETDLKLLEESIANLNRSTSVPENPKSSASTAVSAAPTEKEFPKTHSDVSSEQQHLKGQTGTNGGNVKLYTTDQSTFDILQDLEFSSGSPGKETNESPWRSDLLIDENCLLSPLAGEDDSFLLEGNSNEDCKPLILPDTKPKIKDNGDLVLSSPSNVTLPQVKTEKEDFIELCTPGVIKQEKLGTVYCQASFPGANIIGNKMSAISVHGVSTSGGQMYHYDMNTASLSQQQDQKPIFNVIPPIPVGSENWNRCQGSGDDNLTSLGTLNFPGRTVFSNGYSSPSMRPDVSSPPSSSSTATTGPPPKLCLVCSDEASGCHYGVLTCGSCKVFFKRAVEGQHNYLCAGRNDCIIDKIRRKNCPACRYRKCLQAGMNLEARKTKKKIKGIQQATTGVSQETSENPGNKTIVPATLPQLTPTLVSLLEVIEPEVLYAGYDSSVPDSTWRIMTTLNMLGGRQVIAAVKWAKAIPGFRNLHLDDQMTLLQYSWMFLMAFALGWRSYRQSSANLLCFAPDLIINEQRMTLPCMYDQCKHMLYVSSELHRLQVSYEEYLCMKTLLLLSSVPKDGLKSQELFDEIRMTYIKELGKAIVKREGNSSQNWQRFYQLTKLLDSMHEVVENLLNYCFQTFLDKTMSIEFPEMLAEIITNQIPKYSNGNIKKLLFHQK

[5] = molecular target: Glucocorticoid receptor (Homo sapiens) (UniProt P04150); assay: GR-EFC Redistribution (AID 451; calls by dose curve; note: potency is the fitted concentration of half-maximal effect); details: CHO-K1 GR-EFC translocation, beta-gal luminescence, 2 h
Outline: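 Translocation of GR-ED fusion to nuclear EA restores b-gal, read by luminescence after 1 h room-temperature detection. Engineered CHO-K1 biosensor cells, 1,000/well, exposed 2 h at 37 C to titrations up to 46 uM final.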

[6] = molecular target: Mitogen-activated protein kinase 10 (Mus musculus) (UniProt Q61831); assay: JNK3 AlphaScreen Assay (AID 530); details: JNK3 lysate, c-Jun phosphorylation; series mostly up to 11.4 µM;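 note: kinase came from lysate of stimulated human HepG2 cells; signal reports phosphorylation of biotinylated GST-cJun 1-79 at Ser73 with 10 µM ATP; % is set by controls: 0 for no effect and ±100 for the full control effect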
Outline: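 Kinase buffer: 20 mM Tris-HCl pH 7.6, 10 mM MgCl2, 1 mM DTT, 0.1 mM Na3VO4, 0.01% Tween-20; ATP 10 uM. Substrate biotin-GST-cJun(1-79), enzyme from activated HepG2 lysates. Detection by Ser73 phospho-antibody AlphaScreen.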

[7] = molecular target: 3',5'-cyclic-AMP phosphodiesterase 4B (Homo sapiens) (UniProt Q07343); assay: qHTS Assay for Inhibitors of PDE-IV (AID 607; active = well fitted activation curve with a large enough effect in the main read-out, with a control signal flat, not every such curve was filed as active; note: % of control where 0% means no effect); details: HEK293 ACTOne CNG channel cells, membrane potential fluorescence; series mostly up to 22.9 µM
Chain of 3',5'-cyclic-AMP phosphodiesterase 4B (Homo sapiens) (Q07343 whole entry, looked up): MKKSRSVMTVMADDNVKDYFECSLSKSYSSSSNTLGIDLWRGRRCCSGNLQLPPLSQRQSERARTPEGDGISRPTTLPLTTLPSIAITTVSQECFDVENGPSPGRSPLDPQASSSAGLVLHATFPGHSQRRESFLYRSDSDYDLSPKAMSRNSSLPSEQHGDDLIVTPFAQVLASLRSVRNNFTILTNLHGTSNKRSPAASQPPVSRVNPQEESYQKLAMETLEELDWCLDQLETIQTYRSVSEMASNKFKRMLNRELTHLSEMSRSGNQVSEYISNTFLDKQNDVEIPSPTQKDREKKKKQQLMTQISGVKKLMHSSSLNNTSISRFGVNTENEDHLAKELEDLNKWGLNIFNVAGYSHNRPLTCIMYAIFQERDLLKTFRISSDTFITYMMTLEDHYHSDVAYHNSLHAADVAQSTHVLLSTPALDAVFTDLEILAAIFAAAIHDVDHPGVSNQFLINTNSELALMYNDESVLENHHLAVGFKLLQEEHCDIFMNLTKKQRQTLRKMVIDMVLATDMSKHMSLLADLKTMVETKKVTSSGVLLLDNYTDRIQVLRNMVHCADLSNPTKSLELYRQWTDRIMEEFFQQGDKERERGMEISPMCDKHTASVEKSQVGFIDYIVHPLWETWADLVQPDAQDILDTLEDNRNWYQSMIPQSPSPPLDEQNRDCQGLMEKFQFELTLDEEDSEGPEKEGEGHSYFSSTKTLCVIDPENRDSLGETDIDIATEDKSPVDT
Outline: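 Cell-based read-out of cAMP via a modified cyclic nucleotide-gated channel and membrane potential dye (535/590 nm) in HEK293 cells expressing PDE4 endogenously. Compounds tested up to 22.9 uM final; 100 uM RO 20-1724 reference.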

[8] = molecular target: Cytochrome P450 2C19 (Homo sapiens) (UniProt P33261); assay: qHTS Assay for Inhibitors and Substrates of Cytochrome P450 2C19 (AID 899; active = well fitted curve in the direction sought with a large enough effect; an effect the other way counts as inactive or inconclusive; note: nearly all actives have a fitted effect of over 60% in size; note: potency is the fitted concentration of half-maximal effect); details: recombinant CYP2C19, luciferin-H EGE luminescence; series mostly up to 11.4 µM
Chain of Cytochrome P450 2C19 (Homo sapiens) (P33261 whole entry, looked up): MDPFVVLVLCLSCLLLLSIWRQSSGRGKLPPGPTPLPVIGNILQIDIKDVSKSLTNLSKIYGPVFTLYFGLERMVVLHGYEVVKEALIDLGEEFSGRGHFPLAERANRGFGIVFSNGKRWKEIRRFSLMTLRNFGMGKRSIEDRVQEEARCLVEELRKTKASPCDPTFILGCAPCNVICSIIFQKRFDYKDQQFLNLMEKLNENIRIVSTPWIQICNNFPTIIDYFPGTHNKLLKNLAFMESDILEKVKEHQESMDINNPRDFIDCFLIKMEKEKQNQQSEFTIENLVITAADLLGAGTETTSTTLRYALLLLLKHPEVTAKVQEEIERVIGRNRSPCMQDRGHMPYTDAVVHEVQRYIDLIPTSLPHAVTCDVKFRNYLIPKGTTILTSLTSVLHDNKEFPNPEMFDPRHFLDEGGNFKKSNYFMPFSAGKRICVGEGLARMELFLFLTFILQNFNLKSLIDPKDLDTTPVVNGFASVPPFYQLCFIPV
Outline: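 5nM enzyme + 10uM Luciferin-H EGE (=KM), 50mM KPO4; cpd pin-transferred, 10 min 37C; NADPH regen, 60 min 37C; stopped w/ luciferin detection reagent, 20 min; luminescence. Normalized to 57uM ketoconazole (AC100).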

[9] = molecular target: Cytochrome P450 2C9 (Homo sapiens) (UniProt P11712); assay: qHTS Assay for Inhibitors and Substrates of Cytochrome P450 2C9 (AID 883; active = well fitted curve in the direction sought with a large enough effect; an effect the other way counts as inactive or inconclusive; note: nearly all actives have a fitted effect of over 60% in size; note: potency is the fitted concentration of half-maximal effect); details: recombinant CYP2C9, luciferin-H luminescence, 60 min; series mostly up to 11.4 µM
Chain of Cytochrome P450 2C9 (Homo sapiens) (P11712 whole entry, looked up): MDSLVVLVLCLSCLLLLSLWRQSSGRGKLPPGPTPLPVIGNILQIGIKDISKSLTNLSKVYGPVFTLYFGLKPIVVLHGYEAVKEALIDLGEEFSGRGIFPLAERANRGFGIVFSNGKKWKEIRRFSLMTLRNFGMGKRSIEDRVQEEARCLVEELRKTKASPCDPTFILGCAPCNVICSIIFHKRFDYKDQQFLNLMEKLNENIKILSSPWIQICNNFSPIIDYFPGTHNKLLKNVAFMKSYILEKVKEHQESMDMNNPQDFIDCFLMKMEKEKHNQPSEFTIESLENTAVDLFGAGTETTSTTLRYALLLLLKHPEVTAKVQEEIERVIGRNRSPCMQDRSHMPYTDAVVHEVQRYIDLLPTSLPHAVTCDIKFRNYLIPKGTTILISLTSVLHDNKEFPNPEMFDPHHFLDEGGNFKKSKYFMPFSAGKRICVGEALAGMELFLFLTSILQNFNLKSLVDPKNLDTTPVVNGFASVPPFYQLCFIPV
Outline: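 Inhibition of CYP2C9 is scored as loss of luminescence, with 57uM sulphaphenazole defining 100% inhibition. Substrate Luciferin-H is used at 100uM, equal to its KM; enzyme at 10nM in 25mM KPO4, 60 min at 37C with NADPH regeneration.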

[10] = molecular target: Cytochrome P450 3A4 (Homo sapiens) (UniProt P08684); assay: qHTS Assay for Inhibitors and Substrates of Cytochrome P450 3A4 (AID 884; active = well fitted curve in the direction sought with a large enough effect; an effect the other way counts as inactive or inconclusive; note: % is set by controls: 0 for no effect and ±100 for the full control effect; nearly all actives have a fitted effect of over 50% in size); details: recombinant CYP3A4, Luciferin-PPXE luminescence; series mostly up to 57.1 µM
Chain of Cytochrome P450 3A4 (Homo sapiens) (P08684 whole entry, looked up): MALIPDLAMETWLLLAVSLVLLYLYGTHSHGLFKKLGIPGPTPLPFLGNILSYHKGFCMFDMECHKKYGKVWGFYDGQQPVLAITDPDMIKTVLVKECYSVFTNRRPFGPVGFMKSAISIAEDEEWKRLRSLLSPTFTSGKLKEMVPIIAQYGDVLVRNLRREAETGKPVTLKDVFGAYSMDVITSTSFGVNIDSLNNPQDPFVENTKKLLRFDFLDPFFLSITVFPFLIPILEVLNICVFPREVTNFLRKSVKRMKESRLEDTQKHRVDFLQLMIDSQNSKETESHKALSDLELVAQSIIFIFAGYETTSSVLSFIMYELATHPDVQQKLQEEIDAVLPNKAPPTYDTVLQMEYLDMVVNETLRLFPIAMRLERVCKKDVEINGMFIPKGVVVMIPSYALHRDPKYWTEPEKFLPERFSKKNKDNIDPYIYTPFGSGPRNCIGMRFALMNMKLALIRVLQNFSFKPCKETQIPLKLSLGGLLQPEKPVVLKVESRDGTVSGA
Outline: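 Luminescent readout of luciferin produced by CYP3A4 (20 nM) dealkylation of Luciferin-PPXE, 25 uM (its KM). NADPH-driven reaction ran 60 min at RT after 10 min compound preincubation; data scaled to 57 uM ketoconazole as 100% inhibition.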

[11] = molecular target: Cytochrome P450 2D6 (Homo sapiens) (UniProt P10635); assay: qHTS Assay for Inhibitors and Substrates of Cytochrome P450 2D6 (AID 891; active = well fitted curve in the direction sought with a large enough effect; an effect the other way counts as inactive or inconclusive; note: nearly all actives have a fitted effect of over 60% in size; note: potency is the fitted concentration of half-maximal effect); details: recombinant CYP2D6, luciferin-ME EGE luminescence; series mostly up to 11.4 µM
Chain of Cytochrome P450 2D6 (Homo sapiens) (P10635 whole entry, looked up): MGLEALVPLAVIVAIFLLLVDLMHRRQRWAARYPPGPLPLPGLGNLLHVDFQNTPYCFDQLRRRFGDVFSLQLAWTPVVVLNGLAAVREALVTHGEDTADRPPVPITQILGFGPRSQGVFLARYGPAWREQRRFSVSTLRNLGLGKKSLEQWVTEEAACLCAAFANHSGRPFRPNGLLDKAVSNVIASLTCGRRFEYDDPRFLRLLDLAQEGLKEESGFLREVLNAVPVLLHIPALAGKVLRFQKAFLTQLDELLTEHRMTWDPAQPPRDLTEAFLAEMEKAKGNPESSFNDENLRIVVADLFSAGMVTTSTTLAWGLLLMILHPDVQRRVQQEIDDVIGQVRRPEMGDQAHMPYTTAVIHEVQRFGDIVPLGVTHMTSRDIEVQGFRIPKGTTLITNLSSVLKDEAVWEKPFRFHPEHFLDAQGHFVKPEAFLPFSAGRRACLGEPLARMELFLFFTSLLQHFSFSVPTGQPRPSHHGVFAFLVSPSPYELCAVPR
Outline: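 Luminescent read-out of luciferin formed by 5 nM human CYP2D6 demethylating 30 uM Luciferin-ME EGE (Km level) over 60 min at room temperature after NADPH regeneration addition. Data normalized to full inhibition by 1.43 uM quinidine.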

[12] = NFAT Signaling Pathway (AID 444); details: Jurkat NFAT-bla M1, carbachol, beta-lactamase ratio, 5 h;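 note: carbachol stimulus at about its EC50 of 1 µM final; % is set by controls: 0 for no effect and ±100 for the full control effect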
Outline: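 Read-out: CCF4 FRET ratio (460 nm/530 nm) after 1 h RT dye loading, used for %activity and AC50 from titration series. Cells: Jurkat NFAT-β-lactamase/M1 line, treated with compound plus 1 uM carbachol for 5 h, 37 °C.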

[13] = Stat Signaling Pathway (AID 446); details: ME-180 (cervical carcinoma) SIE beta-lactamase reporter, IL-6 stimulated, 5 h;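 note: ME-180 cervical cancer cells given 40 pM IL-6 alongside compound; SIE-controlled beta-lactamase reporter measured as 460/530 nm FRET emission ratio; % is set by controls: 0 for no effect and ±100 for the full control effect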
Outline: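 FRET read-out (405 nm excitation, 460/530 nm emission) of a beta-lactamase reporter under a STAT-inducible element in ME-180 cervical carcinoma cells. Cells with compound receive 40 pM IL-6 for 5 h. Values are normalised to AC90 stimulation and AC90 JAK-inhibitor controls.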

[14] = molecular target: Cytochrome P450 3A4 (Homo sapiens) (UniProt P08684); assay: qHTS Assay for Activators of Cytochrome P450 3A4 (AID 885; active = well fitted curve in the direction sought with a large enough effect; an effect the other way counts as inactive or inconclusive; note: nearly all actives have a fitted effect of over 65% in size); details: recombinant CYP3A4, Luciferin-PPXE luminescence, 60 min; series mostly up to 11.4 µM
Outline: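 Luminescent readout of luciferin formed from 25 uM Luciferin-PPXE (KM level) by 20 nM CYP3A4 in 200 mM KPO4, with 60 min NADPH-driven reaction at room temperature after 10 min compound exposure. Ketoconazole (57 uM) defined 100% inhibition.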

[15] = at 7.69 µM (top of the series) unless noted

## O=[N+]([O-])c1ccc([C@@H](Nc2ccccc2)c2ccc3cccnc3c2O)cc1
[1]
  Potency: > 11.4 µM
[2]
  activity change, negative = inhibition: -13.7%
[3]
  activity change, negative = inhibition: -21.3% [at 2.29 µM]
[4]
  Potency: > 46 µM
[5]
  Potency: > 9.22 µM
[6]
  Potency: inactive
[7]
  Potency: inactive
[8]
  Potency: 3.98 µM (active)

## c1ccc(CNCCN2CCNCC2)nc1
[1]
  Potency: > 11.4 µM
[2]
  activity change, negative = inhibition: 4.86%
[3]
  Potency: inactive
[4]
  Potency: > 46 µM
[5]
  Potency: > 9.22 µM
[6]
  Potency: inactive
[7]
  Potency: inactive
[9]
  Potency: inactive
[10]
  activity change, negative = inhibition: -5.12% [at 11.4 µM]
[11]
  Potency: inactive
[8]
  Potency: inactive

## O=C(O)[C@@H]1[C@H](C(=O)O)[C@H]2C(=O)C=C[C@H]1N2Cc1ccccc1
[1]
  Potency: > 11.4 µM
[2]
  activity change, negative = inhibition: -5.73%
[3]
  activity change, negative = inhibition: -3.9% [at 2.29 µM]
[4]
  Potency: > 46 µM
[5]
  Potency: > 9.22 µM
[6]
  Potency: inactive
[7]
  Potency: inactive

## Cc1ccc(C)c(/C(=N\N=C(N)N)C2CC2)c1
[1]
  Potency: > 11.4 µM
[2]
  activity change, negative = inhibition: -1.56%
[3]
  activity change, negative = inhibition: 1.1% [at 2.29 µM]
[4]
  Potency: > 46 µM
[5]
  Potency: > 9.22 µM
[6]
  Potency: inactive
[7]
  Potency: inactive

## COc1ccc(Oc2ncc3nc(C)c(=O)n(Cc4ccc(F)cc4)c3n2)cc1
[1]
  Potency: > 11.4 µM
[2]
  activity change, negative = inhibition: -26.5%
[12]; [15]
  activity change, negative = inhibition: -3.9%
[13]; [15]
  activity, negative = inhibition: -12.2%
[4]
  Potency: > 9.22 µM
[5]
  Potency: > 46 µM
[6]
  Potency: inactive

## C[C@H](Oc1ccc(Oc2cnc3ccc(Cl)cc3n2)cc1)C(=O)O
[1]
  Potency: > 11.4 µM
[2]
  activity change, negative = inhibition: -24.4% [at 38 µM]
[12]; at 7.69 µM (top of the series)
  activity change, negative = inhibition: 8.25%
[12]; at 38 µM (top of the series)
  activity change, negative = inhibition: 7.14%
[13]; at 7.69 µM (top of the series)
  activity, negative = inhibition: -19.5%
[13]; at 38 µM (top of the series)
  activity, negative = inhibition: -10.1%
[4]
  Potency: > 46 µM
[5]
  Potency: > 46 µM and > 9.22 µM
[6]
  Potency: inactive
[7]
  Potency: inactive

## O=C(Nc1ccc(-c2cn3ccccc3n2)cc1)c1cc(Br)ccc1O
[1]
  Potency: > 11.4 µM
[2]
  activity change, negative = inhibition: -0.171%
[12]; [15]
  activity change, negative = inhibition: 1.22%
[13]; [15]
  activity, negative = inhibition: -0.935%
[4]
  Potency: > 46 µM
[5]
  Potency: > 9.22 µM
[6]
  Potency: inactive

## O=[N+]([O-])c1cccc(/C=N\Nc2ccc3ccccc3n2)c1O
[1]
  Potency: > 11.4 µM
[2]
  activity change, negative = inhibition: -13.9%
[3]
  Potency: 0.794 µM (active)
[4]
  Potency: > 46 µM
[5]
  Potency: > 9.22 µM
[6]
  Potency: inactive
[7]
  Potency: inactive
[14]
  Potency: inactive
[11]
  Potency: 3.16 µM (active)

## COc1cc(O)c2c(O)c3c(c4c2c1[C@@]1(C4)C(C)=CCCC1(C)C)[C@H](O)[C@@]1(O)CC(=O)C(C(N)=O)=C(O)[C@]1(O)C3=O
[1]
  Potency: > 11.4 µM
[2]
  activity change, negative = inhibition: -27.8%
[3]
  Potency: 3.16 µM (active)
[4]
  Potency: > 46 µM
[5]
  Potency: > 9.22 µM
[6]
  Potency: inactive
[7]
  Potency: inactive
[8]
  Potency: 2.51 µM (active)

## Oc1ccc(Cl)cc1Cc1cc(Cl)cc(Cc2cc(Cl)ccc2O)c1O
[1]
  Potency: > 11.4 µM
[2]
  activity change, negative = inhibition: -14%
[3]
  activity change, negative = inhibition: -23.8% [at 2.29 µM]
[4]
  Potency: > 46 µM
[5]
  Potency: > 9.22 µM
[6]
  Potency: inactive
[7]
  Potency: inactive
[9]
  Potency: 2.51 µM (active)
[8]
  Potency: 1.26 µM (active)

## CC(C)(C)NCC[C@@H](O)c1cc(C(F)(F)F)nc2c(C(F)(F)F)cccc12
[1]
  Potency: > 11.4 µM
[2]
  activity change, negative = inhibition: 9.95%
[3]
  activity change, negative = inhibition: -9.9% [at 2.29 µM]
[13]; [15]
  activity, negative = inhibition: -4.67%
[5]
  Potency: > 9.22 µM
[6]
  Potency: inactive
[7]
  Potency: inactive
[11]
  Potency: 0.316 µM (active)

## CCCc1cc(COC)c(C#N)c(=O)[nH]1
[1]
  Potency: > 11.4 µM
[2]
  activity change, negative = inhibition: 1.77%
[12]; [15]
  activity change, negative = inhibition: -2.55%
[13]; [15]
  activity, negative = inhibition: 3.43%
[4]
  Potency: > 46 µM
[5]
  Potency: > 9.22 µM
[6]
  Potency: inactive
[7]
  Potency: inactive

## OC[C@@H]1O[C@@H](n2cnc3c(SCc4ccccc4)ncnc32)[C@@H](O)[C@H]1O
[1]
  Potency: > 11.4 µM
[2]
  activity change, negative = inhibition: 3.13%
[3]
  activity change, negative = inhibition: -17.2% [at 2.29 µM]
[4]
  Potency: > 46 µM
[5]
  Potency: > 9.22 µM
[6]
  Potency: inactive
[7]
  Potency: inactive

## O=C(O)C(=Cc1ccc(-c2ccccc2)cc1)C(=O)O
[1]
  Potency: > 11.4 µM
[2]
  activity change, negative = inhibition: -9.3%
[3]
  Potency: 0.794 µM (active)
[4]
  Potency: > 46 µM
[5]
  Potency: > 9.22 µM
[6]
  Potency: inactive
[7]
  Potency: inactive
[10]
  activity change, negative = inhibition: -41.1% [at 11.4 µM]
[11]
  Potency: inactive
[8]
  Potency: inactive

## Cc1cc(O)c(-c2cc(O)c(C)cc2O)cc1O
[1]
  Potency: > 11.4 µM
[2]
  activity change, negative = inhibition: -22.9%
[3]
  Potency: 3.98 µM (active)
[4]
  Potency: > 46 µM
[5]
  Potency: > 9.22 µM
[6]
  Potency: inactive
[7]
  Potency: inactive
[9]
  Potency: 1.26 µM (active)
[14]
  Potency: inactive
[11]
  Potency: inactive
[8]
  Potency: 0.794 µM (active)
